High-throughput results deposited in PubChem BioAssay by National Center for Advancing Translational Sciences (NCATS).
Compounds with a hit are over-represented: about 19% of the library has one in this group of screens.
IL-1B inflam inh – qHTS for Inhibitors of Inflammasome Signaling: IL-1-beta AlphaLISA Primary Screen; hit rate 4.7% among 360,000; THP-1 LPS/ATP IL-1B secretion, AlphaLISA, 16 h; hits give low values; activity change, % at 57.5 µM; in the data active means activity change below about -50%; inconclusive means mostly about -30% to -49%; further: on the % scale 0 is the no-effect control and ±100 the full control effect
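THP-1 cells pretreated 1 hr with compounds (up to 57.5 uM final), then stimulated with LPS (250 ng/mL final) plus ATP (1.25 mM final); secreted IL-1B measured by AlphaLISA after 16 hr, decreased signal indicating inhibition.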
MCF10A rerep – A quantitative high throughput screen for small molecules that induce DNA re-replication in MCF 10a normal breast cells | MCF 10A DNA re-replication, Hoechst nuclear intensity, 48 h | Potency, µM (titrated, usually from 46.1 µM), for inactives: top-dose activity, positive = re-replication, usual class: activators | hit rate 2.9% among 350,000 | AID 624296, 2012; further: potency means the concentration at half of the fitted maximal effect; % of control where 0% means no effect; nearly all actives have a fitted effect of over 50% in size
SW480 rerep – A quantitative high throughput screen for small molecules that induce DNA re-replication in SW480 colon adenocarcinoma cells; SW480 DNA re-replication, Hoechst DNA content imaging, 48 h; hit rate 1.8% among 340,000; Potency, µM (titrated, usually from 46.1 µM), for inactives: at the top dose re-replication activation, hits mostly activators; further: potency means the concentration at half of the fitted maximal effect; % of control where 0% means no effect; nearly all actives have a fitted effect of over 55% in size
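Image-based read-out: total Hoechst fluorescence of nuclei (405 nm excitation, 500-530 nm emission), with hits raising the fraction of high-intensity nuclei. SW480 colon cells incubated 48 hr with compounds at 37 C.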
TDP1 cell noCPT – qHTS for Inhibitors of human tyrosyl-DNA phosphodiesterase 1 (TDP1): qHTS in cells in absence of CPT | Potency, µM (titrated, usually from 46.2 µM), for the others: at the highest dose activity change, negative = growth inhibition, most hits filed as inhibitors | AID 686978, 2013 | hit rate 15% among 420,000 | DT40 Tdp1-/- hTDP1 cells, no CPT, ATP luminescence, 48 h; further: potency means the concentration at half of the fitted maximal effect; on the % scale 0 is the no-effect control and ±100 the full control effect; nearly all actives have a fitted effect of over 55% in size
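Seeded 400 DT40-hTDP1 cells/well (vehicle DMSO, no 20 nM CPT); pinned compounds; ≥48 hr at 37 °C; CellTiter-Glo luminescence as viability measure.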
BCR signal inh – qHTS Assay to Find Inhibitors of Chronic Active B-Cell Receptor Signaling | hit rate 0.05% among 340,000 | ABC-DLBCL IkBa-CBG/CBR reporter, luminescence ratio, 4 h | Potency, µM (series often up to 46.1 µM), for the others: at the top dose activity change, negative = inhibition, most hits filed as inhibitors; active means well fitted inhibition curve with a large enough effect in the signal ratio, with a control signal flat, not every such curve was filed as active; inconclusive means small, poorly fitted or top-dose-only effect, or effect the other way, or a change in a side signal; the % refers to the signal ratio;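 further: potency means the concentration at half of the fitted maximal effect; plate controls were basal doxycycline-induced cells for no effect and cells given 10 µM MG132 for full effect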
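Compounds up to 46 uM were incubated four hours with TMD8 cells whose green CBG68 luciferase is fused to IkappaBalpha; red CBR luminescence normalised the signal, and concentration-effect curves were fitted to fusion, red and ratio data.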
TDP1 cell CPT – qHTS for Inhibitors of human tyrosyl-DNA phosphodiesterase 1 (TDP1): qHTS in cells in presence of CPT; chicken DT40 Tdp1-/-;hTDP1 cells + 20 nM CPT, ATP luminescence, 48 h; Potency, µM (top dose mostly 46.2 µM), inactives show top-dose activity change, negative = growth inhibition, actives largely listed as inhibitors; hit rate 12% among 420,000; AID 686979, 2013; further: potency means the concentration at half of the fitted maximal effect; on the % scale 0 is the no-effect control and ±100 the full control effect; nearly all actives have a fitted effect of over 55% in size
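Chicken DT40 Tdp1-/- cells stably complemented with human TDP1 were seeded at 400 cells/well in medium containing 20 nM camptothecin, exposed to pin-transferred compounds, and grown at 37 °C for at least 48 hr. Viability was read as ATP luminescence.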
Starred values were filed as active, the others as inactive; ? = inconclusive; nt = no result shown; [ ] = remark or other dose. Unless noted, the call rests on the fitted dose curve; in most records, active means well fitted curve in the direction sought with a large enough effect; inconclusive means small, poorly fitted or top-dose-only effect, or another doubt; inactive means no such curve, though single readings can be large; an effect the other way counts as inactive or inconclusive.

SMILES	IL-1B inflam inh	MCF10A rerep	SW480 rerep	TDP1 cell noCPT	BCR signal inh	TDP1 cell CPT
COc1ccc2cc3cc(C(=O)NCCc4ccc(OC)c(OC)c4)oc3nc2c1	?	?	-1%	18µM*	?	12µM*
CC1CCC2=C1C[C@H](C(C)(C)O)CC[C@@H]2C (some centres not stated)	nt	nt	nt	9%[9.04 µM]	nt	12%[9.04 µM]
Cc1cc(C)cc(NC(=O)CCc2nnc3n(CC(C)C)c(=O)c4ccccc4n23)c1	nt	nt	nt	-24%	nt	-19%
CCOc1ccc(CCNS(=O)(=O)c2c(C)n[nH]c2C)cc1OCC	0	7%	4%	-18%	0%	21µM*
CCc1cc2c(=O)c(-c3ccc4c(c3)OCO4)coc2c(CN(C)C)c1O	-2	7%	-4%	3.7µM*	-1%	2.1µM*
Cc1ccc(NC(=O)N2CCN(c3nnc(C)c4c(C)n(-c5ccccc5)nc34)CC2)c(Cl)c1	nt	nt	nt	-21%	nt	-15%
Cn1cccc1Cc1nnc(SCC(=O)NCc2ccc(F)cc2)n1-c1ccc(F)cc1	-20	4%	13%	-25%	6%	?
Cc1cc(C)c(-n2c(C)cc(/C=C3/NC(=O)NC3=O)c2C)c(C)c1	62	?	0%	15µM*	-13%	?
Cc1cc(C)c2cc(CN(CCN3CCCC3)C(=O)Nc3ccc(F)cc3)c(=O)[nH]c2c1	-80*	24%	15%	21µM*	?	15µM*
COC(=O)c1ccc(C[n+]2ccccc2)cc1	-7	0%	-1%	1%	5%	-5%
COc1ccccc1NC(=O)c1c(NC(=O)c2ccccc2Cl)sc2c1CCC2	nt	nt	nt	-7%	nt	-2%
O=C(Cn1nnc2ccccc21)NNC(=O)c1ccccc1	-2	-5%	-6%	-15%	-15%	3%
Clc1ccc(OCCOCCOc2cccc3cccnc23)c(Br)c1	-3	?	-31%	?	?	23µM*
CSc1ccccc1C(=O)NCc1nc(-c2cccc(NC(=O)c3ccoc3C)c2)oc1C	nt	nt	nt	21µM*	nt	?
CCCCCCCC[n+]1c(C)n(-c2ccccc2)c2ccc(NC(C)=O)cc21	-103*	28%	9%	0.82µM*	1%	0.41µM*
COCCC(=O)N1CCCC(C(=O)c2ccccc2SC)C1 (configuration not stated)	31	-27%	-6%	-39%	nt	-26%
Cc1cc2c(=Cc3ccc(N(C)C)cc3)c3ccccc3n2[n+]1C	-2	-7%	?	0.46µM*	nt	0.52µM*
COC(=O)C1=C(C(=O)OC)[C@]2([C@H]3CC=CCN[C@@H](Cc4ccccc4)C(=O)N3Cc3ccccc3)C=C[C@H]1O2	-8	-14%	10%	15µM*	nt	18µM*
COc1ccc(-c2sc(Nc3ccccc3)n[n+]2-c2ccc(F)cc2)cc1Br	?	3%	5%	18µM*	1%	5.8µM*
CCCN1C(=O)SC(CC(=O)Nc2ccccc2)C1=O (configuration not stated)	-4	3%	7%	?	-1%	23µM*
Clc1ccccc1Cn1nnc2ccccc21	-9	5%	-2%	-24%	-5%	-18%
CCc1nc2ccc(C(=O)NCCc3ccccn3)cn2c1N(CC)Cc1cccc(Br)c1	-23	nt	nt	9.2µM*	nt	8.2µM*
CC1CCCN(S(=O)(=O)c2ccc3oc(=O)ccc3c2)C1 (configuration not stated)	13	1%	?	3%	6%	-9%
CCN(C(=O)CSc1nc2n[nH]c(C)c2c(=N)n1-c1ccc(Cl)c(C)c1)c1cccc(C)c1	?	8.2µM*	?	21µM*	10%	18µM*
Cc1cccc(Cn2nc(C)c(NC(=O)c3ccc(F)cc3)c2C)c1	-7	13%	-13%	?	1%	-4%
SMILES	IL-1B inflam inh	MCF10A rerep	SW480 rerep	TDP1 cell noCPT	BCR signal inh	TDP1 cell CPT
CCC(CC)C(=O)Nc1ccc2nc(SCC(=O)N3CCc4ccccc43)sc2c1	nt	nt	nt	5.2µM*	nt	4.6µM*
CCCCN(C(=O)c1cccc(S(=O)(=O)N2CCN(C)CC2)c1)c1c(N)n(CCC)c(=O)[nH]c1=O	2	-1%	0%	4%	-7%	5%
CC1=Nc2cccc3cccc(c23)N1	-11	8%	12%	23µM*	-4%	?
CCc1ccc(C(C(=O)NCc2ccc(F)cc2)N(C(=O)c2csnn2)C2CC2)cc1 (configuration not stated)	-8	15%	4%	?	2%	-11%
Cc1nc(C)c(C(=O)NCc2nc(-c3cccc(NC(=O)c4ccccn4)c3)oc2C)s1	nt	nt	nt	2.9µM*	nt	3.3µM*
COc1ccc(-n2cc(-c3ccccc3)c3c(NCCCN4CCOCC4)ncnc32)cc1	-16	?	6%	?	5%	?
CCOC(=O)CSc1ccc2nnc(CCNS(=O)(=O)c3ccccc3)n2n1	-2	-5%	-26%	4%	9%	-1%
CC(C)(C)NC(=O)CSc1nnc(C2CC2)n1-c1ccccc1	-1	-4%	0%	-15%	6%	2%
CCOc1ncccc1C(=O)NNC(=O)c1cccc(S(=O)(=O)Nc2ccc(OC)cc2)c1	12	-5%	3%	-30%	-10%	?
COCCN1C(=O)c2[nH]nc(-c3ccccc3O)c2C1c1ccc(Cl)c(Cl)c1 (configuration not stated)	nt	nt	nt	9.2µM*	nt	18µM*
CC(OC(=O)c1ccccn1)C(=O)Nc1nc(-c2ccc(F)c(F)c2)cs1 (configuration not stated)	?	-6%	-4%	23µM*	1%	26µM*
Cc1cc(Br)cn2c(Cc3cccc(F)c3)c(-c3ccc(C#N)cc3)nc12	0	nt	nt	?	nt	18µM*
O=C(c1ccc2c(=O)n(C3CCCC3)c(=S)[nH]c2c1)N1CCc2ccccc21	0	0%	-1%	21µM*	0%	12µM*
Cc1cccc(N2CCN(C(=O)CCC(=O)N3CCOc4ccc(Cl)cc43)CC2C)c1 (configuration not stated)	?	22%	1%	?	?	?
O=C(NCCc1csc(-c2ccccc2)n1)c1c(F)cccc1F	-24	12%	-14%	?	?	?
CC(C)(C)c1ccc(C(=O)NC2CCS(=O)(=O)C2)cc1 (configuration not stated)	9	-3%	-8%	-16%	-11%	6%
O=C(NCCc1ccccc1)c1ccc2c(c1)N(Cc1ccccc1)C(=O)c1ccccc1S2=O (configuration not stated)	nt	nt	nt	?	nt	29µM*
